The source made the active and inactive calls. Rule for the calls: active = hit-call score of the fitted dose curve at least 0.9, where 1 is the maximum; inactive = score below 0.9.
Columns and labels:
[1] = read-out: Vascular cell adhesion molecule 1 (VCAM1), VCAM1 (gene 7412); assay: BSK_hDFCGF_VCAM1: BioMAP Diversity Plus: hDFCGF Assay for Vascular cell adhesion molecule 1 (VCAM1) Biomarker Activity (AID 2283065); settings: primary human foreskin fibroblasts; actives raise or lower the signal;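 for AC50: VCAM-1 protein level quantified by ELISA after 24 h chemical exposure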
In short: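 Human foreskin fibroblast primary cells, chemical exposure 24 h; VCAM-1 by ELISA; bidirectional fit, DMSO = negative control/baseline.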

[2] = read-out: Plasminogen activator inhibitor-1 (PAI1), SERPINE1 (gene 5054); assay: BSK_hDFCGF_PAI1: BioMAP Diversity Plus: hDFCGF Assay for Plasminogen activator inhibitor-1 (PAI1) Biomarker Activity (AID 2283066); settings: primary human foreskin fibroblasts; actives raise or lower the signal
In short: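 Primary dermal fibroblasts (human foreskin), hDFCGF system; compound 24 h; PAI-1 by ELISA; bidirectional fit vs DMSO control.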

[3] = read-out: Intercellular Adhesion Molecule 1 (ICAM1), ICAM1 (gene 3383); assay: BSK_KF3CT_ICAM1: BioMAP Diversity Plus: KF3CT Assay for Intercellular Adhesion Molecule 1 (ICAM1) Biomarker Activity (AID 2283067); settings: primary human keratinocytes with fibroblasts; actives raise or lower the signal
In short: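 ICAM-1 levels are measured by ELISA 24 h after dosing a primary human co-culture of keratinocytes and foreskin fibroblasts. Activity in either direction is fitted relative to DMSO vehicle.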

[4] = BSK_KF3CT_SRB: Viability Assessment in the BioMAP Diversity Plus: KF3CT Assay (AID 2283069); settings: primary human keratinocytes with fibroblasts;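 note: total protein by sulforhodamine B staining as a cytotoxicity measure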
In short: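 Human primary keratinocyte plus foreskin fibroblast co-culture exposed to chemicals for 24 h. Total protein measured by 0.1% sulforhodamine B staining after 10% TCA fixation, read at 560 nm; bidirectional fitting versus DMSO baseline.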

[5] = read-out: Interleukin-1 alpha (IL1a), IL1A (gene 3552); assay: BSK_KF3CT_IL1a: BioMAP Diversity Plus: KF3CT Assay for Interleukin-1 alpha (IL1a) Biomarker Activity (AID 2283070); settings: primary human keratinocytes with fibroblasts; actives raise or lower the signal
In short: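 Human keratinocyte plus foreskin fibroblast primary co-culture, sampled 24 h after chemical dosing. IL-1a measured by ELISA; responses fitted bidirectionally against DMSO baseline (negative control), so gain or loss of signal both count.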

[6] = read-out: TIMP metallopeptidase inhibitor 2 (TIMP2), TIMP2 (gene 7077); assay: BSK_KF3CT_TIMP2: BioMAP Diversity Plus: KF3CT Assay for TIMP metallopeptidase inhibitor 2 (TIMP2) Biomarker Activity (AID 2283071); settings: primary human keratinocytes with fibroblasts; actives raise or lower the signal
In short: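 Cells: human keratinocytes co-cultured with foreskin fibroblasts. Treat with chemical, 24 h. Measure TIMP-2 by ELISA; fit curves bidirectionally vs DMSO baseline.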

[7] = read-out: Transforming growth factor beta 1 (TGFb1), TGFB1 (gene 7040); assay: BSK_KF3CT_TGFb1: BioMAP Diversity Plus: KF3CT Assay for Transforming growth factor beta 1 (TGFb1) Biomarker Activity (AID 2283072); settings: primary human keratinocytes with fibroblasts; actives raise or lower the signal
In short: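 Primary human skin cells (keratinocytes, foreskin fibroblasts) were co-cultured, exposed to test chemical and sampled at 24 h. TGF-b1 levels were measured by ELISA and fitted bidirectionally relative to DMSO.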

[8] = read-out: C-C motif chemokine 2 (Homo sapiens) (UniProt P13500); assay: BSK_KF3CT_MCP1: BioMAP Diversity Plus: KF3CT Assay for Monocyte Chemoattractant Protein 1 (MCP1/CCL2) Biomarker Activity (AID 2283073); settings: primary human keratinocytes with fibroblasts; actives raise or lower the signal
In short: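 ELISA readout of MCP-1 after 24 h chemical dosing of a human skin primary co-culture of keratinocytes and foreskin fibroblasts. Activity was fitted in both directions against DMSO.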

[9] = read-out: Matrix Metallopeptidase 9 (MMP9), MMP9 (gene 4318); assay: BSK_KF3CT_MMP9: BioMAP Diversity Plus: KF3CT Assay for Matrix Metallopeptidase 9 (MMP9) Biomarker Activity (AID 2283074); settings: primary human keratinocytes with fibroblasts; actives raise or lower the signal;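 for AC50: MMP9 protein level quantified by ELISA in the co-culture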
In short: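 Keratinocyte plus foreskin fibroblast human primary skin co-culture was dosed with chemical and MMP-9 was quantified by ELISA 24 h later. Bidirectional curve fitting used DMSO as negative control and activity baseline.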

[10] = read-out: urokinase plasminogen activator (uPA), PLAU (gene 5328); assay: BSK_KF3CT_uPA: BioMAP Diversity Plus: KF3CT Assay for urokinase plasminogen activator (uPA) Biomarker Activity (AID 2283075); settings: primary human keratinocytes with fibroblasts; actives raise or lower the signal
In short: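 Human keratinocyte plus foreskin fibroblast primary co-culture exposed to chemical for 24 h. uPA levels were quantified by ELISA, and activity was fitted bidirectionally against a DMSO negative-control baseline.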

CD40, CD40 (gene 958) = assay: BSK_LPS_CD40: BioMAP Diversity Plus: LPS Assay for CD40 Biomarker Activity (AID 2283076); settings: primary human HUVEC with PBMC; actives raise or lower the signal
In short: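 Cells were dosed, incubated 24 h, then assayed for CD40 by ELISA. Gain or loss of signal was analysed relative to DMSO controls. The culture paired human umbilical vein endothelium with peripheral blood mononuclear cells.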

[11] = read-out: E-selectin (Homo sapiens) (UniProt P16581); assay: BSK_LPS_Eselectin: BioMAP Diversity Plus: LPS Assay for Eselectin Biomarker Activity (AID 2283077); settings: primary human HUVEC with PBMC; actives raise or lower the signal
In short: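 Primary human vascular co-culture (endothelium plus PBMC) was dosed with chemical, then E-selectin quantified by ELISA at 24 h. Endpoint values derive from bidirectional curve fitting relative to DMSO.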

[12] = read-out: Interleukin-8 (IL8), CXCL8 (gene 3576); assay: BSK_LPS_IL8: BioMAP Diversity Plus: LPS Assay for Interleukin-8 (IL8) Biomarker Activity (AID 2283078); settings: primary human HUVEC with PBMC; actives raise or lower the signal
In short: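 Readout is IL-8 by ELISA, taken 24 h after compounds were added to LPS-stimulated endothelial/PBMC co-cultures. Both increases and decreases relative to DMSO control were scored through bidirectional fitting.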

[13] = BSK_LPS_SRB: Viability Assessment in the BioMAP Diversity Plus: LPS Assay (AID 2283079); settings: primary human HUVEC with PBMC;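 note: total protein by sulforhodamine B absorbance as a cytotoxicity measure; measured one day after compound addition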
In short: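 Readout is SRB absorbance at 560 nm (0.1% stain, TCA-fixed parallel cultures) as a total-protein cytotoxicity measure. Cells: primary human umbilical vein endothelium plus peripheral blood mononuclear cells, 24 h after chemical exposure; DMSO served as baseline.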

[14] = read-out: Interleukin-1 alpha (IL1a), IL1A (gene 3552); assay: BSK_LPS_IL1a: BioMAP Diversity Plus: LPS Assay for Interleukin-1 alpha (IL1a) Biomarker Activity (AID 2283080); settings: primary human HUVEC with PBMC; actives raise or lower the signal
In short: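 ELISA read-out of IL-1 alpha from a human primary vascular co-culture (endothelium plus PBMC) under LPS, sampled 24 hours post-dosing. Activity was fitted in both directions relative to DMSO controls.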

[15] = read-out: Monocyte Chemoattractant Protein-1 (MCP1), CCL2 (gene 6347); assay: BSK_LPS_MCP1: BioMAP Diversity Plus: LPS Assay for Monocyte Chemoattractant Protein-1 (MCP1) Biomarker Activity (AID 2283081); settings: primary human HUVEC with PBMC; actives raise or lower the signal;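 for AC50: secreted MCP-1 protein quantified by ELISA in culture supernatant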
In short: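 Human endothelial–PBMC co-cultures were dosed with chemical, then LPS-driven MCP-1 levels were quantified by ELISA at 24 h. Activity in either direction was fitted versus DMSO negative control.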

[16] = BSK_LPS_PGE2: BioMAP Diversity Plus: LPS Assay for Prostaglandin E2 (PGE2) Biomarker Activity (AID 2283082); settings: primary human HUVEC with PBMC; actives raise or lower the signal;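 for AC50: secreted prostaglandin E2 measured by ELISA in LPS-stimulated co-culture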
In short: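 LPS-activated HUVEC/PBMC co-culture; cmpd dosed, 24 h; PGE2 by ELISA; bidirectional fit vs DMSO; SRB (0.1%, TCA-fixed, 560 nm) in parallel plates for overt cytotox.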

[17] = read-out: Macrophage colony-stimulating factor (MCSF), CSF1 (gene 1435); assay: BSK_LPS_MCSF: BioMAP Diversity Plus: LPS Assay for Macrophage colony-stimulating factor (MCSF) Biomarker Activity (AID 2283083); settings: primary human HUVEC with PBMC; actives raise or lower the signal
In short: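 ELISA readout of M-CSF after 24 h compound exposure in a human endothelial/PBMC co-culture. Activity, in either direction, is fitted relative to DMSO vehicle.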

[18] = read-out: Tissue Factor, F3 (gene 2152); assay: BSK_LPS_TissueFactor: BioMAP Diversity Plus: LPS Assay for Tissue Factor Biomarker Activity (AID 2283084); settings: primary human HUVEC with PBMC; actives raise or lower the signal
In short: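 ELISA signal for cell-surface Tissue Factor (CD142) was read 24 h after compound dosing of an LPS-stimulated human endothelial–PBMC primary co-culture. Gain or loss of signal was scored relative to DMSO.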

Measured: AC50

Chain of E-selectin (Homo sapiens) (P16581 whole entry, looked up): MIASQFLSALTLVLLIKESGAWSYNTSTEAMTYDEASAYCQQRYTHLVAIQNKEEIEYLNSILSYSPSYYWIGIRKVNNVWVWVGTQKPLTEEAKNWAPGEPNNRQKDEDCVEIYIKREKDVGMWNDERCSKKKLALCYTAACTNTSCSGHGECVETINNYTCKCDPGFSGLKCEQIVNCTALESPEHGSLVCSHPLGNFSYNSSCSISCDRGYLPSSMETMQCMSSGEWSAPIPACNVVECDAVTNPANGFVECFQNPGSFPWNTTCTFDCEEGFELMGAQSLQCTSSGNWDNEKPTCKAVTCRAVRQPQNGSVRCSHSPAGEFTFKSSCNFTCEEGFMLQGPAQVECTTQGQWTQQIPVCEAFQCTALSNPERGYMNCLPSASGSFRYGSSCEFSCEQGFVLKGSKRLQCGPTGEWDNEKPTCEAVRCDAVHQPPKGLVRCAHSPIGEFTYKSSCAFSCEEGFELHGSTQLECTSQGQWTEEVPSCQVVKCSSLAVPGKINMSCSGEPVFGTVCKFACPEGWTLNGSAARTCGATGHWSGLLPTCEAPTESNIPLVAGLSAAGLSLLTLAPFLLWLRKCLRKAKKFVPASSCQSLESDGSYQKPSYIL

CCN1CCC2(CC1)COc1cc3c(cc12)N(C(=O)c1ccc(-c2ccc(-c4nnc(C)o4)cc2C)cc1)CC3
active: [1] 7.34 µM | [2] 9.28 µM | [3] 28.6 µM | [4] 20.8 µM | [5] 31.4 µM | [6] 17.9 µM | [7] 18.7 µM | [8] 27 µM | [9] 14.3 µM | [10] 29.9 µM | CD40, CD40 (gene 958) 9.75 µM | [11] 29.3 µM | [12] 14.1 µM | [13] 14.7 µM | [14] 9.03 µM | [15] 16.8 µM | [17] 16.7 µM | [18] 18.7 µM
inactive: [16]

O=C(Nc1ccc2[nH]ccc2c1)c1cc2cc(F)ccc2n1Cc1cccc(F)c1
active: [1] 2.65 µM | [2] 2.69 µM | [3] 8.14 µM | [4] 5.91 µM | [5] 6.68 µM | [6] 7.19 µM | [7] 6.88 µM | [8] 6.52 µM | [9] 4.6 µM | [10] 8.64 µM | CD40, CD40 (gene 958) 8.35 µM | [11] 12.4 µM | [12] 10.4 µM | [13] 13.2 µM | [14] 7.97 µM | [15] 10.4 µM | [16] 20 µM | [18] 8.59 µM

CC(C)CCCCCCOC(=O)c1ccccc1C(=O)OCCCCCCC(C)C
active: [5] 1.58 µM
not listed: [17]
inactive: all other assays above

CCCCC(CC)CO[N+](=O)[O-] (centres undefined)
active: [3] 30.9 µM | [4] 36.4 µM | [6] 31.7 µM | [8] 30.4 µM | [9] 34.7 µM | [10] 35.3 µM
inactive: all other assays above

CN(C)N=O
not listed: [17]
inactive: all other assays above

Cn1sc(Cl)cc1=O
active: [1] 23.4 µM | [2] 35.2 µM | [3] 20 µM | CD40, CD40 (gene 958) 26 µM | [11] 35.4 µM | [14] 29.3 µM | [15] 35.2 µM | [17] 29.5 µM
inactive: all other assays above

CCOC(=O)/C=C(C)/C=C/C[C@@H](C)CCCC(C)C
active: [1] 20.7 µM | [3] 34.5 µM | [4] 33.8 µM | [5] 26.3 µM | [6] 27 µM | [7] 13.5 µM | [8] 7.27 µM | [9] 30.2 µM | [10] 31.2 µM | CD40, CD40 (gene 958) 20 µM | [11] 34.8 µM | [12] 32.7 µM | [13] 38.7 µM | [14] 33.3 µM | [15] 30.7 µM | [16] 10.1 µM | [18] 29.2 µM

CCOP(=S)(OCC)Oc1ccc(S(C)=O)cc1 (centres undefined)
inactive: all assays above

Nc1cccc2ccccc12
active: [1] 25.9 µM | [2] 20 µM | [9] 20 µM | [18] 9.83 µM
not listed: [8] | [17]
inactive: all other assays above
